Results published in PubChem BioAssay AID463173 (ICCB-Longwood Screening Facility, Harvard Medical School, 2010).
Among all 52,000 compounds or so, about 4,300 (8.3%) were called active. The entries come from a sample that favours actives as a whole. A number with no mark means an inactive call. Rule as the data show it: active = survival mostly below about 52% (no sharp cut-off); inactive = mostly above about 56%.

These compounds were tested on DeltatarO mutant (assay: growth inhibition of S. aureus wild type versus tarO mutant, primary screen, teichoic acid synthesis inhibitors, RN4220, OD600 (AID 463173)). Settings: OD600, 18 h, stronger effect = lower value, screened at 18.75 µg/mL (by protocol).
For `CC(C)(C)C(=O)Nc1ccc2nc(SCCOc3ccccc3Cl)sc2c1`, the survival was 89%.
`Cc1ccc(C)c(NC(=O)Cn2ncc3c(C)n(Cc4ccc(F)cc4)c(C)c3c2=O)c1` showed a survival of 71%.
`C=Cc1ccc(Cn2nc(-c3ccc(C)cc3)ccc2=O)cc1` was tested, and the survival was 35% (active).
In the case of `CNC(=O)C1CCN(C(=O)N2CC(C)Oc3ccc(Cl)cc32)CC1` (stereo not given), the survival is reported as 59%.
`CCc1ccccc1NC(=O)c1cc2c(Cl)nc3ccccc3c2s1` was tested, and the survival was 42% (active).
`Cn1cc(S(=O)(=O)c2ccc(Cl)cc2)c(=O)c2cc(F)c(N3CCCC3)cc21` gave a survival of 73%.
For `CCOC(=O)C(CC)Sc1nnc2[nH]c(=O)cc(C)n12` (stereo not given), the survival was 52% (active).
`CC(=O)Nc1ccc(C2=CSC3=NCCN23)cc1` showed a survival of 82%.
`COC(=O)c1c(NC(=O)COc2c(C)cccc2C)sc2c1CCCC2` was tested, and the survival was 2% (active).
With `COc1ccc(OC)c(-c2cc(C(=O)NCCc3ccccc3)c3c(-c4ccc(C)cc4)[nH]nc3n2)c1` the survival was 67%.
Work on `CCOc1ccc(N(c2nc(-c3ccc(OC)c(OC)c3)no2)c2nc(-c3ccc(OC)c(OC)c3)no2)cc1` yielded a survival of 73%.
For `CCCOc1ccc(-c2cc(C(F)(F)F)c(C#N)c(SCCC(=O)O)n2)cc1`, the survival was 29% (active).
For `Cc1cccc(-n2c(C)nc3cc(C(=O)NCCC4=CCCCC4)ccc32)c1`, the survival was 71%.
With `COc1ccc(CNc2nc3ccccc3c3nc(-c4ccccc4)nn23)cc1` the survival was 35% (active).
With `COc1ccc(-c2cc(C(F)(F)F)n3nc(C(=O)Nc4ccccc4SC)cc3n2)cc1OC` the survival was 148%.
With `Cc1ccc(C)c(S(=O)(=O)c2cn(C)c3cc(N4CCCCC4C)c(F)cc3c2=O)c1` (stereo not given) the survival was 86%.
With `COc1ccc(NC(=O)C2CCCN(c3cnccn3)C2)c(OC)c1` (stereo not given) the survival was 107%.
`COC(=O)c1c(Oc2ccc(OC)cc2)nnc(-c2ccccc2)c1-c1ccccc1` was tested, and the survival was 101%.
For `CC(=O)N1c2ccc(S(=O)(=O)NCCC(=O)Nc3ccc(Br)c(C)c3)cc2CC1C` (stereo not given), the survival was 90%.
Compound `Cc1ccc(-c2nnc(NC(=O)c3ccc4c(c3)OCCO4)o2)c(C)c1` has a survival of 96%.
With `Cc1ccc(C(=O)Nc2nnc(S(=O)(=O)N(C)Cc3ccc(Cl)cc3)s2)cc1` the survival was 99%.
In the case of `O=C(NCc1ccc(Cl)cc1)c1cnc2sc(N3CCCC3)nn2c1=O`, the survival is reported as 72%.
Compound `O=c1c(S(=O)(=O)c2ccccc2)cn(Cc2cccc(F)c2)c2cc(N3CCOCC3)c(F)cc12` has a survival of 78%.
`OCCCn1c(-c2ccc(F)cc2)csc1=Nc1ccc(F)cc1` was tested, and the survival was 39% (active).
`CCOC(=O)c1c(NC(=O)c2ccc(C)c(C)c2)sc2c1CCCCC2` was tested, and the survival was 2% (active).
With `COc1cccc(/C=C/c2nc(C#N)c(NCCc3ccc(OC)c(OC)c3)o2)c1` the survival was 41% (active).
Compound `CCc1ccc(NC(=O)CSc2nccn2C2CCCC2)cc1` has a survival of 70%.
In the case of `COCCNC(=O)CSc1nc(-c2ccccc2)[nH]c1-c1ccc(OC)cc1`, the survival is reported as 80%.
With `O=C(CN1C(=O)COc2ccc(S(=O)(=O)N3CCCCCC3)cc21)N1CCN(c2ccc(F)cc2)CC1` the survival was 67%.
With `CCOc1ccc(CCNc2ncnc3onc(C)c23)cc1OCC` the survival was 71%.
For `CC(C)NC(=O)C(c1ccccc1)N1Cc2ccccc2C1=O` (stereo not given), the survival was 101%.
With `Cc1cc(Nc2cccc(F)c2)n2nc(-c3ccco3)nc2n1` the survival was 89%.
For `CCOc1cc(-c2nnc(SCC(=O)NCCCOC)nc2-c2ccc(OC)c(OCC)c2)ccc1OC`, the survival was 73%.
In the case of `CCCCN(C)CCCNC(=O)c1cc(-c2ccc(Br)s2)nc2ccccc12`, the survival is reported as 33%.
`COc1cccc(N=Nc2c(O)[nH]c(=O)[nH]c2=O)c1` showed a survival of 101%.
In the case of `O=C1CC(c2nnc(Cc3c(F)cccc3Cl)o2)CN1c1ccccc1` (stereo not given), the survival is reported as 129%.
Compound `Cc1cc(C)cc(OCc2cc(=O)n3cc(C)sc3n2)c1` has a survival of 81%.
`COc1ccc(OCC(=O)NCC(c2ccc(OC)cc2)N2CCCCC2)cc1` (stereo not given) gave a survival of 79%.
In the case of `O=C(CSc1nnc2scc(-c3ccc(Cl)cc3)n12)Nc1cccc(C(F)(F)F)c1`, the survival is reported as 58%.
Work on `CCCn1c(=O)c2sccc2n2c(CCCC(=O)Nc3ccc(Oc4ccccc4)cc3)nnc12` yielded a survival of 88%.
For `CCOc1ccc(N(CC(=O)Nc2cc(C)ccc2C)S(=O)(=O)c2c(C)[nH]c(=O)[nH]c2=O)cc1`, the survival was 69%.
For `COc1ccc(Cl)cc1NC(=O)CSc1nc2ccccc2nc1N1CCCCC1`, the survival was 27% (active).
Compound `COc1ccc(/C=C(\NC(=O)c2ccccc2)C(N)=O)cc1` has a survival of 79%.
With `Cc1ccc2nc(NC(=O)CSc3nccn3Cc3ccc(Cl)cc3)sc2c1` the survival was 96%.
`CCOc1ccc(-c2cc(C(=O)N3CCN(S(=O)(=O)c4cc(Cl)ccc4OC)CC3)[nH]n2)cc1` showed a survival of 73%.
With `COc1ccc(NC(=O)c2cc(C)nc3c2c(C)nn3-c2ccc(C)cc2)cc1OC` the survival was 94%.
With `CCOC(=O)c1c(C)[nH]c(C)c1S(=O)(=O)NCC(=O)Nc1cc(C)ccc1OC` the survival was 60%.
Compound `CN1C(=O)Cc2cc(S(=O)(=O)N3CCN(c4ccccc4F)CC3)ccc21` has a survival of 107%.
`CCN1CCN(CCCNC(=O)Cn2c(-c3cccs3)cc3ccccc32)CC1` was tested, and the survival was 78%.
For `Cc1ccc(/C=C/C(=O)Nc2ccc3nc(N4CCC(C)CC4)cc(C)c3c2)cc1`, the survival was 122%.
For `O=C(Nc1ccc(Cl)cc1Cl)c1cc(S(=O)(=O)N2CCCCCC2)ccc1F`, the survival was 76%.
Work on `COc1ccc(C(=O)c2oc3ccccc3c2NC(=O)c2cccc(OC)c2)cc1` yielded a survival of 58%.
`Cc1cc(C)cc(NC(=O)N2CCC(CN3CCc4ccccc4C3)CC2)c1` was tested, and the survival was 72%.
`COc1cc(OC)c(C(=O)NCc2nc(-c3ccccc3)no2)cc1OC` was tested, and the survival was 41% (active).
In the case of `CCOC(=O)CSc1ncnc2c1c(-c1ccccc1)cn2-c1ccc(OC)cc1`, the survival is reported as 60%.
For `O=C(COc1ccccc1)NCCc1csc(-c2cccc(F)c2)n1`, the survival was 78%.
`CCSc1nnc2c(n1)OC(c1ccc(OC)c(OC)c1)N(C(C)=O)c1ccccc1-2` (stereo not given) showed a survival of 53%.
In the case of `COc1ccc(S(=O)(=O)Nc2cc(-c3cn4cccc(C)c4n3)ccc2C)cc1C`, the survival is reported as 53% (active).
With `Nc1nonc1-c1nc2ccccc2n1Cc1c(Cl)cccc1Cl` the survival was 50%.
With `COc1ccc(-c2noc(N(c3nc(-c4ccc(OC)c(OC)c4)no3)c3ccccc3OC)n2)cc1OC` the survival was 115%.
`COCCNC(=O)c1cc2ccccc2o1` was tested, and the survival was 104%.
`CCc1ccc2nc(N(CCN(CC)CC)C(=O)c3ccco3)sc2c1` showed a survival of 54%.
In the case of `COC(=O)CN1C(C(=O)c2ccccc2)=C(OC(=O)c2ccc(F)cc2)c2ccccc2S1(=O)=O`, the survival is reported as 56%.
With `Cc1ccc(Cn2c(=O)n(-c3ccc(C)c(C)c3)c(=O)c3c(C)c(C)sc32)cc1` the survival was 71%.
With `CCCCCN1N=C(C)CC1=O` the survival was 39% (active).
`Cc1ccc(C)c(N2CCN(C(=O)CCc3nnc4n(C)c(=O)c5ccccc5n34)CC2)c1` was tested, and the survival was 95%.
For `Cc1ccc(C)c(NC(=O)C2CCN(c3nn4c(=O)cc(C)nc4s3)CC2)c1`, the survival was 106%.
Compound `Cc1cccc(-c2nc(CN3CCCC(C(=O)N4CCN(c5cc(Cl)ccc5C)CC4)C3)c(C)o2)c1` (stereo not given) has a survival of 68%.
With `COc1ccc(OC)c(NC(=O)C2=C(C)C(=O)OC23CCN(C(C)C)CC3)c1` the survival was 32% (active).
For `C#CCSc1nc2sc3c(c2c(=O)n1Cc1ccccc1)CCCC3`, the survival was 33% (active).
`Cc1cc(C(=O)NCC(=O)O)c(C)o1` gave a survival of 76%.
In the case of `Cc1ccc(C(CC(=O)NCC2(c3ccccc3)CCCC2)c2ccccc2)c(O)c1` (stereo not given), the survival is reported as 101%.
`O=C(Cn1nnc(-c2ccccc2NC(=O)c2cnccn2)n1)Nc1ccc2c(c1)OCCO2` showed a survival of 105%.
Compound `Cc1nn2c(=O)cc(CN(C)c3ccccc3)nc2s1` has a survival of 135%.
For `COc1ccc(S(=O)(=O)N(CCc2ccccc2)CC(=O)NCc2ccccc2)cc1OC`, the survival was 62%.
With `CCOC(=O)CSc1nnc(COc2cccc(C)c2)o1` the survival was 42% (active).
For `CCOC(=O)c1ccc(NC(=O)Cn2nc(C)c3nn(-c4ccc(Cl)cc4)c(C)c3c2=O)cc1`, the survival was 102%.
In the case of `Cc1ccc(C(=O)c2cn(Cc3cccc(C)c3)c3nc(C)ccc3c2=O)cc1`, the survival is reported as 54%.
`O=C(NC12CC3CC(CC(C3)C1)C2)c1cncc(O)c1` gave a survival of 90%.
`COc1ccc(CNC(=O)c2sc3nc[nH]c(=O)c3c2C)cc1` showed a survival of 75%.
For `Cc1c(Cl)cccc1NC(=O)CSc1nc2ncccc2o1`, the survival was 6% (active).
In the case of `N#CCC(c1ccccc1)c1ccc2c(c1)OCO2` (stereo not given), the survival is reported as 92%.
With `O=S1(=O)c2ccccc2-c2cc(Br)ccc21` the survival was 79%.
With `CN(C)c1ccc(CN(CC2CCCO2)C(=O)COc2ccc(Cl)cc2)cc1` (stereo not given) the survival was 59%.
For `COc1cccc(Cc2nc3ccccc3nc2SCC(=O)Nc2cccc(C)c2)c1`, the survival was 94%.
`CC(C)N(C(=O)CSc1nnc(Cn2nnc3ccccc32)n1C)C(C)C` was tested, and the survival was 81%.
With `Cn1nc(C(=O)N2CCN(c3ccccc3)CC2)c2c1-c1ccccc1SC2` the survival was 80%.
With `CCOc1ccc(-c2cn3c(n2)sc2cc(C(=O)NCCC4=CCCCC4)ccc23)cc1` the survival was 87%.
`COc1ccc(C)cc1NC(=O)NC(C)c1c(-n2cccc2)sc(C)c1C` (stereo not given) gave a survival of 44%.
`CCN(CC)c1cc(NC2CCCCC2)c2c3c(onc13)-c1ccccc1C2=O` was tested, and the survival was 1% (active).
